# From PubChem
# TEAD-YAP block: TEAD-YAP interaction inhibition, primary screen, TEAD-YAP interaction inhibitor project, luminescence, HEK-TIYL cells; TEAD-Gal4/YAP UAS-luciferase luminescence; inhibition, % at 9.12 µM; 640,000 compounds, 1.4% hits; AID 1259422, 2018; in the data active = inhibition above about 32%;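 note: 0% = median of test compound wells and 100% = reference inhibitor wells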
# GPR151 ag: activators of human GPR151, primary screen, cell-based, PathHunter beta-arrestin, luminescence. PathHunter beta-arrestin GPR151 cells. G-protein coupled receptor 151 (Homo sapiens), Q8TDV0. activation, % at 11.2 µM. 650,000 compounds, 1% hits; in the data active = activation above about 4.9%;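 note: 0% = median of compound wells and 100% = cells with positive control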
# MITF primary: MITF inhibitors, primary screen, biochemical, AlphaScreen, human; Microphthalmia-associated transcription factor (Homo sapiens), O75030; AlphaScreen MITF homodimerization, bead proximity signal; inhibition, % at 2.6 µM; 650,000 compounds, 0.91% hits; AID 1259374, 2018; in the data active = inhibition above about 50%;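 note: 0% = vehicle wells with protein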
# FBW7 act: FBW7 E3 ligase activators, primary screen, biochemical, AlphaScreen, human | F-box/WD repeat-containing protein 7 (Homo sapiens), Q969H0 | AlphaScreen FBW7–phospho-cyclin E peptide binding, activator screen | normalized activity (activation), % at 26.1 µM | 650,000 compounds, 0.13% hits | AID 1259310, 2017; in the data active = normalized activity above about 1.9%;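 note: purified mutant Fbw7 with reduced substrate affinity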
# GPR151 conf act: GPR151 activators, triplicate retest, confirmation, cell-based, PathHunter beta-arrestin, luminescence | activation, % at 11.2 µM | 6,700 tested, under 10 active | GPR151 PathHunter beta-arrestin cells, 90 min; % of EA-reagent control over plate median | shares compounds with GPR151 ag;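 active = mean percent activation across replicates above the confirmation screen cutoff of 4.91%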
# GPR119 ag: GPR119 activators in beta-arrestin cells, counter-screen for GPR151 activator project, cell-based, PathHunter beta-arrestin, luminescence, triplicate; 90 min; 0 = compound-well median, 100 = enzyme-acceptor control; 6,700 compounds, 0.3% hits; shares compounds with GPR151 ag; activation, % at 11.2 µM;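 active = mean percent activation in the counterscreen above 29.09%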;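 note: counterscreen on off-target GPR119 to flag nonselective hits from the GPR151 activator screen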
# Target sequence (Q8TDV5 whole entry, looked up): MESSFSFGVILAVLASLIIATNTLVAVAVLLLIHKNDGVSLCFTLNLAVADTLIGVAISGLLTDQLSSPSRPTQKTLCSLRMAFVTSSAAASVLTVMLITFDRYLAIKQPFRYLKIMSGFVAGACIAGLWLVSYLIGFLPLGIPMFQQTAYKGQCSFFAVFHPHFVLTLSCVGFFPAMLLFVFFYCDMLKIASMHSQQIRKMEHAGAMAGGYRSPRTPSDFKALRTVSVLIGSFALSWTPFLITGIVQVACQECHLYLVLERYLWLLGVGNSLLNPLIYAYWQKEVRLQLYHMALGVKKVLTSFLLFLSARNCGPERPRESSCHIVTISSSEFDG
# * marks the source's active call; other numbers are inactive results; x = not tested or not shown. The list is not random: actives were taken first. Their share in the collection is about 3.5%.
SMILES,TEAD-YAP block,GPR151 ag,MITF primary,FBW7 act,GPR151 conf act,GPR119 ag
CCC(C)(C)C(=O)Nc1ccccc1Cl,3,0,-6,0,x,x
COc1cccc(CN2CCN(Cc3cc(Cl)c(O)c(OC)c3)CC2CCO)c1 (configuration not stated),-17,6.3*,-12,0,1,6
Cc1nc(=O)c(-c2ccccc2)c(C)n1-c1ccc(C(=O)O)cc1,3,-1,5,1,x,x
C=CCOC(=O)C1=C(C)NC(=S)NC1c1ccccc1OCC (configuration not stated),1,-1,3,0,x,x
Cc1ccc2oc(-c3cccc(NC(=S)NC(=O)c4ccc(Cl)cc4)c3C)nc2c1,-32,5.3*,2,0,0,4
O=C(c1ccc2c(c1)OCO2)N1CCN(c2ccc(Cl)cc2)CC1,-6,5.5*,17,0,3,-2
COc1ccccc1N=Cc1c(O)n(-c2ccccc2C)c(=O)[nH]c1=O,-3,6.0*,22,0,1,9
COc1ccc(C2C=C(c3ccc(Cl)cc3)Nc3nc(CCCO)nn32)cc1 (configuration not stated),12,6.1*,-1,0,2,5
COc1cc(Nc2nc(Nc3ccncn3)nc3c2ncn3Cc2ccc(C(F)(F)F)cc2)cc(OC)c1OC,12,0,-5,0,x,x
COc1cccc(-n2c(CCN3C(=O)c4ccccc4C3=O)nc3ccccc3c2=O)c1,-3,5.4*,4,0,0,9
O=C1CCCN1CCCNc1nc2ccccc2c2nc(-c3cccnc3)nn12,20,6.3*,10,0,1,15
COc1ccc(-c2cc(C(F)(F)F)n3nc(C(=O)NCCc4ccccc4)cc3n2)cc1,2,13*,14,0,0,-3
CC(C)(C)C(=O)Nc1nc(-c2ccc3c(c2)CCN3S(C)(=O)=O)cs1,-29,2,-6,0,x,x
Nc1ncc(Br)cc1S(=O)(=O)N1CCN(C2CCCCC2)CC1,4,13*,4,0,1,10
COc1cccc(CCC(=O)N2CCCC(N3CCC(CO)CC3)C2)c1 (configuration not stated),10,8.1*,12,0,0,-10
O=C(CCOc1ccccc1)NCC1COc2ccccc2O1 (configuration not stated),2,0,2,0,x,x
O=C(CCC(=O)Nc1ccc(Cl)cc1)Nc1ccc(Cl)cc1,1,-1,-9,0,x,x
O=C(OCc1ccccc1)c1cc(Cl)ccc1[N+](=O)[O-],6,-1,4,0,x,x
COC(=O)c1ccc(NC(=S)NCCO)cc1,-3,6.3*,13,0,1,3
Cc1csc2nc(-c3ccc(NS(=O)(=O)N(C)C)cc3)cn12,2,0,13,0,x,x
OCC1CCCN1c1cc(Nc2ccccc2)ncn1 (configuration not stated),-23,-1,12,0,x,x
FC(F)(F)c1ccc(Cl)c(NC2=NCCCCC2)c1,3,6.1*,11,0,-1,-8
CCCCc1cc(=O)oc2c(C)c(OCC(=O)OC(C)(C)C)ccc12,-2,5.7*,6,0,0,-1
COc1ccccc1CNC(=O)c1nn(C)c2c1COc1ccccc1-2,-15,0,8,0,x,x
O=C(Nc1nc(-c2c[nH]c3ccccc23)cs1)C1CCCC1,-56,-1,-1,0,x,x
SMILES,TEAD-YAP block,GPR151 ag,MITF primary,FBW7 act,GPR151 conf act,GPR119 ag
CCOC(=O)c1cnc2cc(C(F)(F)F)ccc2c1Nc1cc(OC)ccc1OC,6,4.9*,0,0,-1,9
CC(C)CC(N=Cc1c(O)c2ccccc2oc1=O)C(=O)O (configuration not stated),-6,5.5*,-5,0,0,11
O=C(COC(=O)CN1C(=O)c2cccc([N+](=O)[O-])c2C1=O)OCN1C(=O)c2ccccc2C1=O,-12,4.9*,34,1,0,4
COc1ccccc1C1CN(CC(=O)NCc2ccc3c(c2)OCO3)Cc2ccccc2O1 (configuration not stated),-4,0,8,0,x,x
O=C(/C=C/c1cccs1)NC(=S)Nc1cc([N+](=O)[O-])ccc1O,-12,5.4*,34,0,0,-7
CC(C)(C)c1ccc(C(=O)NC(=S)Nc2cc(-c3nc4ncccc4o3)ccc2Cl)cc1,-42,5.1*,-10,0,0,6
CCOc1ccc(NC(=O)CSc2nc(NCCc3ccccc3)c3ccccc3n2)cc1,3,6.0*,4,0,0,7
COc1ccc(C(=O)Nc2nnc(SCC(=O)NC(C)(C)C)s2)cc1,-28,1,-5,0,x,x
CCN1C(=O)Cc2ccccc21,5,6.7*,-1,0,-1,-13
Cn1nc(-c2ccc(OCC(N)=O)cc2)c2ccccc2c1=O,-21,0,8,0,x,x
COc1ccccc1C(=O)Nc1ccnn1C1CCN(Cc2ccc3nsnc3c2)CC1,6,5.6*,5,0,1,7
COc1cc(OC)c(OC)cc1CN1CCN(C(=O)c2cccc(Cl)c2)CC1,1,0,26,0,x,x
O=C(O)CN(CC(=O)Nc1ccc2c(c1)OCCCO2)Cc1ccccc1,1,9.1*,16,0,0,4
CC(=O)C1=C(C)NC(SCC(=O)O)=C(C#N)C1c1ccccc1 (configuration not stated),-8,0,14,0,x,x
Cc1ccc(CN2CCNC(=O)C2CC(=O)N2CCCN(c3ncccn3)CC2)o1 (configuration not stated),-1,1,-17,0,x,x
N#CC(C#N)=C1C=CC=CN1/C(=C\c1ccccc1)C(=O)c1ccccc1,-5,1,12,1,x,x
O=C(c1ccccc1)N1CCN(CC#CC2(O)CCCCC2)CC1,-2,10*,20,1,1,4
CCOC(=O)C(N)CSC1CCCCO1 (configuration not stated),-5,8.2*,35,0,0,-1
CCOc1cc(/C=N/NC(=O)c2cc(C(C)C)[nH]n2)ccc1O,6,-1,6,0,x,x
CC(C)C[C@@H]1NC(=O)[C@H]2CN(C(=O)OCc3ccccc3)CCN2C1=O,9,0,12,1,x,x
Cc1ccc(/C=C(\C#N)C(=O)C(C)(C)C)o1,-8,1,-1,0,x,x
